This passage reports inhibition results from PubChem BioAssay AID449762 (Southern Research Specialized Biocontainment Screening …, 2010).

Out of some 330,000 compounds screened, about 1,900 (0.58%) were called active. Another 4% or so got no clear call; they are omitted. Rule as the data show it: inconclusive = inhibition above about 70% without an active follow-up result; inactive = below that. These entries were drawn from the full list. Potency and affinity values are given separately.

A short description of this experiment: M. tuberculosis growth inhibition, HTS (AID 449762).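 Also: bacterial growth assessed after seven days of incubation.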 The conditions noted are these: M. tuberculosis H37Rv growth inhibition, 7H9 media; at 25 µM; active compounds read high.
As for `Cc1ccc(NC(=O)CC2OC(=O)c3ccccc32)cc1S(=O)(=O)N1CCCCCC1` (stereo not given), the inhibition (usually the relative decrease from the control value, in per cent) was -3.23% (inactive).
Take `Cc1nn(CCc2nn[nH]n2)c2nc(-c3ccc(C4CCCCC4)cc3)cc(C(F)(F)F)c12`: the inhibition is 21.8% (inactive).
With `Cc1nn(CCc2nn[nH]n2)c2nc(-c3ccccc3)cc(C(F)(F)F)c12`, the inhibition was 3.42% (inactive).
Turning to `CC(C)(C)c1ccc(C(=O)N2CCC(=O)N(C(COCc3ccccc3)Cc3ccccc3)CC2)cc1` (stereo not given), the inhibition is -7.28% (inactive).
Regarding `C=CCNc1oc(-c2ccc(OCC)cc2)nc1C#N`, the inhibition is 0.33% (inactive).
Regarding `Cc1ccc(S(=O)(=O)N2CCN(Cc3nc4ccccc4n3C)CC2)cc1`, the inhibition was -10.2% (inactive).
Next, `CC(OC(=O)c1nc(Cl)ccc1Cl)C(=O)Nc1ccc2c(c1)OCCO2` (stereo not given): 23.5% (inactive).
Turning to `Cc1ccc(OCCCCN2CCCCC2)c(C)c1`, the inhibition was 0.08% (inactive).
As for `Cc1ccc(OCCCCNC2CCCCC2)c(C)c1`, the inhibition is 0.93% (inactive).
On to `O=C(COC(=O)C1=Cc2ccccc2OC1)NCc1ccccc1`, for which the inhibition is -0.53% (inactive).
On to `Cc1ccc2c(c1)N(CC(=O)OC(CC(C)C)C(=O)NC1CCCC1)C(=O)CO2` (stereo not given), for which the inhibition is 0.6% (inactive).
On to `Cc1nc(-c2ccccc2)sc1C1(C)CC(c2ccc(OC(F)(F)F)cc2)=NO1` (stereo not given), for which the inhibition was 1.65% (inactive).
In the case of `Cc1nc(NC(=O)c2ccccc2)sc1C1(C)CC(c2ccccc2F)=NO1` (stereo not given), the inhibition was -0.28% (inactive).
As to `CN1C(=O)C(O)(CC(=O)c2cccnc2)c2ccccc21` (stereo not given), the inhibition is -2.52% (inactive).
On to `CCC1CN(C(=O)N2CCC(C(=O)NCc3ccc(C)o3)CC2)c2cc(C)ccc2O1` (stereo not given), for which the inhibition is -5.76% (inactive).
With `Cc1ccnc(N/C=C(/NC(=O)c2ccccc2)C(=O)NN)n1`, the inhibition is 2.37% (inactive).
As to `COc1ccc(-n2c(C)cc(C(=O)COC(=O)Cn3cnc4ccccc43)c2C)cc1`, the inhibition is 5.9% (inactive).
Take `COc1ccc(C(=O)OCC2CC(c3ccccc3)=NO2)cc1OC` (stereo not given): the inhibition is 2.23% (inactive).
On to `COc1ccccc1C1=NOC(COC(=O)c2ccc(Br)cc2)C1` (stereo not given), for which the inhibition was 66.3% (inactive).
For `COC(C[C@H]1O[C@H]1C(=O)[C@@H](C)OCc1ccccc1)OC`, the inhibition was -3.98% (inactive).
With `Cc1ccc(NC(=O)/C(C#N)=N/Nc2ccc(C(=O)O)cc2)c(C)c1`, the inhibition was -9.1% (inactive).
In the case of `CCOC(=O)C1CCN(Cc2coc3c(Cl)cc(Cl)cc3c2=O)CC1`, the inhibition is 10.8% (inactive).
On to `COc1ccc(F)cc1S(=O)(=O)NCc1ccccc1`, for which the inhibition is -3.97% (inactive).
In the case of `CCN(c1ccc(OC)cc1)S(=O)(=O)c1ccc2c(c1)CCN2C(=O)CCC(=O)O`, the inhibition was -2.77% (inactive).
Regarding `CCOC(=O)N1CCC(=C2c3ccc(Cl)cc3CCc3cccnc32)CC1`, the inhibition is 2.73% (inactive).
On to `c1ccc2c(c1)CCc1ccccc1C2=C1CCNCC1`, for which the inhibition was -0.99% (inactive).
Consider `CC(C)(C)NC(=O)C(c1ccco1)N(C(=O)Cn1nnc(-c2ccc(F)cc2)n1)c1cccc(F)c1` (stereo not given), for which the inhibition is 5.34% (inactive).
For `Cc1cc(N2CCN(Cc3nc(-c4ccc(F)cc4)oc3C)CC2)cc(C)n1`, the inhibition is 9.44% (inactive).
As to `Cc1cc(N2CCN(Cc3nc(-c4ccc(Cl)cc4)oc3C)CC2)cc(C)n1`, the inhibition was 15.9% (inactive).
Regarding `O=c1cnnc(SCCc2ccccc2)[nH]1`, the inhibition was -11.7% (inactive).
On to `COc1ccc(-c2nnc3ccc(SC)nn23)cc1`, for which the inhibition is 12.5% (inactive).
Next, `O=C(O)Cn1ccc2ccccc21`: -3.21% (inactive); `CC(C)Cn1c(CN2CCN(C)C(CCO)C2)nc2ccccc21` (stereo not given): -7.61% (inactive); `CC(=O)Oc1ccc2oc(=O)c3c(c2c1)CCCN3C(=O)CN1CCN(c2ncccn2)CC1`: -4.05% (inactive).
As to `O=C(CN1CCN(c2ncccn2)CC1)N1CCCc2c1c(=O)oc1ccc(O)cc21`, the inhibition was 6.59% (inactive).
For `O=C(NCCNC(=O)c1ccc(Cl)cc1Cl)c1ccccn1`, the inhibition was 0.45% (inactive).
For `CCCc1cc(=O)[nH]c(SCC(=O)N2c3ccccc3NC(=O)C2(C)C)n1`, the inhibition is 3.32% (inactive).
Consider `CC1=C(C(=O)N2CCOCC2)C(c2cc(C)cs2)NC(=O)N1` (stereo not given), for which the inhibition was 2.64% (inactive).
With `Cc1ccc(F)cc1NC(=O)COC(=O)c1ccc2ncsc2c1`, the inhibition was -5.07% (inactive).
Turning to `c1ccc(C[C@H]2CN=C(Nc3ccccc3)N2CCC2CCCC2)cc1`, the inhibition is 30% (inactive).
With `c1ccc(C[C@H]2CN=C(Nc3ccccc3)N2CCCC2CCCCC2)cc1`, the inhibition is 22.3% (inactive).
In the case of `O=C(O)C(Cc1c[nH]c2ccccc12)NS(=O)(=O)c1cccc(Cl)c1Cl` (stereo not given), the inhibition was -3.04% (inactive).
As for `COc1ccc(NC(=O)CN(C)CC(=O)Nc2sc3c(c2C#N)CCC3)cc1`, the inhibition was -8.9% (inactive).
Next, `Cc1ccc(NC(=O)CN(C)CC(=O)Nc2sc3c(c2C(N)=O)CCC3)cc1`: 66.6% (inactive).
With `CC(=O)OC(c1nc2ccccc2c(=O)n1C1CC2(OC1=O)c1ccccc1N1C(=O)C(C)(C)N(O)C12)C(C)C` (stereo not given), the inhibition is -6.29% (inactive).
Next, `Cc1ccc(N2C(=O)NC(=O)/C(=C/C=C/c3ccco3)C2=O)cc1`: 53.8% (inactive).
Consider `Cc1ccc(N2C(=O)NC(=O)/C(=C\C=C\c3ccco3)C2=O)cc1`, for which the inhibition was -4.11% (inactive).
Next, `Cc1cc(NC(=O)CSCC(=O)N(C)Cc2ccc(F)cc2)no1`: -22.2% (inactive); `Cc1ccc(-c2csc3ncnc(Nc4ccc(C(=O)O)cc4)c23)cc1`: 6.21% (inactive).
Consider `Fc1ccc(-c2csc3ncnc(Nc4ccc(N5CCOCC5)cc4)c23)cc1`, for which the inhibition was 28.8% (inactive).
For `O=C1c2cccc3c([N+](=O)[O-])c(O)cc(c23)C(=O)N1Nc1ccccc1`, the inhibition was -8.23% (inactive).
For the compound `O=C(Nc1ccccc1)NC1CCCCC1`, the inhibition is 7.91% (inactive).
Take `CCC(=O)N1c2ccc(S(=O)(=O)NCc3ccccc3)cc2CC1C` (stereo not given): the inhibition was 3.62% (inactive).
On to `COc1nc(-c2ccccc2)cc(-c2ccccc2)n1`, for which the inhibition was 11.4% (inactive).
Consider `COc1ccc(-c2cc(-c3ccccc3)nc(NN)n2)cc1OC`, for which the inhibition was 2.81% (inactive).
As to `CC(C)Cn1c(SCC(=O)N2CCc3ccccc3C2)nc2cc(Cl)ccc2c1=O`, the inhibition was -3.67% (inactive).
As for `CCCCN(CC)CCNC(=O)c1cn(C)c(=O)c2c1c1ccccc1n2C`, the inhibition is -0.73% (inactive).
`Cc1cc(C)n2nc(CCc3ccccc3)nc2n1`: the inhibition is 0.58% (inactive).
As to `CCCCCCCC(=O)NNC(=O)c1ccc([N+](=O)[O-])cc1`, the inhibition was 3.14% (inactive).
The result for `CCCCC(=O)NNC(=S)NC(=O)c1cccc([N+](=O)[O-])c1` reads 29% (inactive); that for `COc1ccc2oc(=O)c(C(=O)NCc3ccc(C)cc3)cc2c1`, -2.24% (inactive).
`COc1cc2c(cc1OC)C1=C(C#N)CCC(=O)N1CC2`: the inhibition is 7.82% (inactive).
The result for `Cc1cc(C)n(-c2nc(Nc3ccccc3)nc(-n3nc(C)cc3C)n2)n1` reads 15.3% (inactive); that for `CNc1nc(C)nc(-n2nc(C)cc2C)n1`, -0.69% (inactive).
The result for `Cc1cccc(NC(=O)COC(=O)Cc2cccs2)c1C` reads 4.38% (inactive); that for `Cc1ccc(C)c(N2CN(CCC3=CCCCC3)CNC2=S)c1`, -4.98% (inactive); that for `C[C@@H]1O[C@@H](O[C@H]2[C@H](Oc3cc(O)c4c(c3)O[C@H](c3ccc(O)cc3)CC4=O)O[C@H](CO)[C@@H](O)[C@@H]2O)[C@H](O)[C@H](O)[C@H]1O`, -0.33% (inactive).
On to `C[C@@H]1O[C@@H](O[C@H]2[C@H](Oc3cc(O)c4c(c3)OC(c3ccc(O)cc3)CC4=O)O[C@H](CO)[C@@H](O)[C@@H]2O)[C@H](O)[C@H](O)[C@H]1O` (stereo not given in full), for which the inhibition is -2.06% (inactive).
`CCCCc1nc2cc(C(=O)N3CCCCC3CCNC(C)=O)ccc2o1` (stereo not given): the inhibition was 7.94% (inactive).
Turning to `CCC(CC)c1nnc(NC(=O)c2cc([N+](=O)[O-])ccc2N2CCOCC2)s1`, the inhibition is 5.48% (inactive).
For `CCN1CCN(C(=S)NC(=O)/C=C/c2cccs2)CC1`, the inhibition was -0.91% (inactive).
Next, `NC(=O)NCCC1=CCCCC1`: 7.39% (inactive).
Next, `O=C(NCCC1=CCCCC1)NC1CCCCC1`: 7.21% (inactive); `O=C1N[C@@H](Cc2c[nH]c3ccccc23)COC(=O)[C@@H](Cc2ccc(F)cc2)C/C=C\C[C@H]1CC(=O)N(CCO)Cc1ccccc1`: 4.64% (inactive).
The result for `COc1ccc(C(CNC(=O)c2ccc(Br)o2)N2CCN(C)CC2)cc1` (stereo not given) reads 2.14% (inactive); that for `CC(=O)Nc1ccc(NC(=O)C(C)OC(=O)COc2ccc(Nc3ccccc3)cc2)cc1` (stereo not given), 40.1% (inactive).
On to `CC(OC(=O)COc1ccccc1Cc1ccccc1)C(=O)N(C)c1ccccc1` (stereo not given), for which the inhibition was -4.05% (inactive).
Regarding `CN(CC(=O)Nc1ccc(Cl)cc1)C(=O)C1=COCCO1`, the inhibition was -13.8% (inactive).
With `Cc1ccc(NS(=O)(=O)c2c(C)[nH]c(C)c2C(=O)N2CCCC2)cc1`, the inhibition is 2.46% (inactive).
For the compound `N#C/C(=N/Nc1ccccc1[N+](=O)[O-])C(N)=S`, the inhibition is -5.6% (inactive).
Consider `Oc1ccccc1N=N/C(=N/Nc1ccccc1O)c1ccccc1`, for which the inhibition is 10.4% (inactive).
As for `COc1ccc(-c2nc(CN3CCCCC3c3cccnc3)c(C)o2)c(F)c1` (stereo not given), the inhibition is 3.24% (inactive).
On to `c1ccc(Oc2cccc(OCCCCN3CCCC3)c2)cc1`, for which the inhibition was 1.38% (inactive).
For the compound `CN1CCN(C(=O)c2cnn3c2NC(c2ccccc2)CC3C(F)(F)F)CC1` (stereo not given), the inhibition is -19.6% (inactive).
As for `CCN(CC)CCCN(Cc1cc2cc3c(cc2[nH]c1=O)OCO3)C(=S)Nc1ccccc1OC`, the inhibition is -4.51% (inactive).
For `C[n+]1nc(Nc2ccccc2)sc1-c1ccc(O)cc1`, the inhibition is 4.57% (inactive).
`CCc1ccc(Nc2n[n+](-c3ccccc3)c(-c3ccc(C(=O)O)cc3)s2)cc1`: the inhibition is 4.87% (inactive).
As for `O=C(NCc1cccs1)c1cc(S(=O)(=O)N2CCOCC2)ccc1N1CCCC1`, the inhibition was 5.48% (inactive).
Next, `Cc1ccccc1CN1CCN(c2ccc(S(=O)(=O)N3CCCC3)cn2)CC1`: -6.22% (inactive); `COC(=O)C1C(=O)C2=C(CC1C)NC(C)=C(C(=O)OC(C)C)C2c1ccc(C)o1` (stereo not given): 2.94% (inactive).
